This is an account of results in ChEMBL document CHEMBL1961873, “Compounds: GSK PKIS; Assays: Nanosyn kinase panel” (2012).

Assay [1] deals with T1, Mitogen-activated protein kinase 12 (Homo sapiens) (UniProt P53778).
T1 sequence (whole entry): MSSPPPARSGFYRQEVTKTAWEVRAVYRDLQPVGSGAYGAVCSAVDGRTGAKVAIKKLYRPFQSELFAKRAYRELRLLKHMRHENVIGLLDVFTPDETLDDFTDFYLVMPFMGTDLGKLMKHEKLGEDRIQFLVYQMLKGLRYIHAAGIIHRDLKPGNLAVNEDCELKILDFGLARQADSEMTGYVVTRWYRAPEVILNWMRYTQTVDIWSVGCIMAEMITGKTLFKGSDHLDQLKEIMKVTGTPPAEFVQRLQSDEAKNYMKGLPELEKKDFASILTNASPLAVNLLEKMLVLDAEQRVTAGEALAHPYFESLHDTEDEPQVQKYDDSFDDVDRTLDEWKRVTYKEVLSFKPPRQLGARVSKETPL
To be noted: at 1 µM.

The target of assay [2] is SRSF protein kinase 1 (Homo sapiens) (UniProt Q96SB4). To be noted: at 0.1 µM.
Assay [3] has the same target. To be noted: at 1 µM.
The target of assay [4] is Phosphatidylinositol 4,5-bisphosphate 3-kinase catalytic subunit alpha isoform (Homo sapiens) (UniProt P42336). As to conditions: at 0.1 µM.
For assay [5] the target is unchanged. As to conditions: at 1 µM.
For assay [6], the target named is T2, Phosphatidylinositol 4,5-bisphosphate 3-kinase catalytic subunit delta isoform (Homo sapiens) (UniProt O00329).
T2 sequence (whole entry): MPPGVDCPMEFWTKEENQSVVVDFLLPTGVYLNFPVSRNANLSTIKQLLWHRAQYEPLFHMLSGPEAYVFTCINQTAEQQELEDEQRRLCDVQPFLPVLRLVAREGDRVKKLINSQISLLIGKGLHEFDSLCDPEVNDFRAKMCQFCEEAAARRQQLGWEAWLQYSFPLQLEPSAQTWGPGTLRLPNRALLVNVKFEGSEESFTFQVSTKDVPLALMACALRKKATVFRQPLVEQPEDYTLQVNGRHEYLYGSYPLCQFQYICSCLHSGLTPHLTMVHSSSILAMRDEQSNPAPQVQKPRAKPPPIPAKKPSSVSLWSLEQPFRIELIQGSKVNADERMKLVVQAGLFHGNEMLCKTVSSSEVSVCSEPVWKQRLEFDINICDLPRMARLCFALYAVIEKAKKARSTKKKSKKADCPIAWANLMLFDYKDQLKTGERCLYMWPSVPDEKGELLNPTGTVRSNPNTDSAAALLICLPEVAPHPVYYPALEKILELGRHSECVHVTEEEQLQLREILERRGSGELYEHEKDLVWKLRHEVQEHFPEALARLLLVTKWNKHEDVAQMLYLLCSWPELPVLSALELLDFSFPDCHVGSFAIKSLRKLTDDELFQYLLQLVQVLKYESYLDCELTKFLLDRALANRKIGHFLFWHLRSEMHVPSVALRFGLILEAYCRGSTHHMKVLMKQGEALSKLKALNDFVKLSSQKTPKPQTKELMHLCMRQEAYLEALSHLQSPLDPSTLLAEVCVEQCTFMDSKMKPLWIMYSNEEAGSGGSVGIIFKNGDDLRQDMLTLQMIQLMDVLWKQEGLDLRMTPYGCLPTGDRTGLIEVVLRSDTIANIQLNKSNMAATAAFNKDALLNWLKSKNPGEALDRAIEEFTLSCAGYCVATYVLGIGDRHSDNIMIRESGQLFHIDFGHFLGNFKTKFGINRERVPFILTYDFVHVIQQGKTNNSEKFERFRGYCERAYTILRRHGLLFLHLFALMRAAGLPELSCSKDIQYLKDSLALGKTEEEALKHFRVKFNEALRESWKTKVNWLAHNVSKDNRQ
As to conditions: at 0.1 µM.

The target of assay [7] is T2, Phosphatidylinositol 4,5-bisphosphate 3-kinase catalytic subunit delta isoform (Homo sapiens). To be noted: at 1 µM.
Assay [8] concerns the target Phosphatidylinositol 4-kinase beta (Homo sapiens) (UniProt Q9UBF8). To be noted: at 0.1 µM.
Assay [9] has the same target. As to conditions: at 1 µM.
Assay [10] has as its target Sphingosine kinase 1 (Homo sapiens) (UniProt Q9NYA1). As to conditions: at 0.1 µM.
The target is the same in assay [11]. To be noted: at 1 µM.
In assay [12] the target is T3, Sphingosine kinase 2 (Homo sapiens) (UniProt Q9NRA0).
T3 sequence (whole entry): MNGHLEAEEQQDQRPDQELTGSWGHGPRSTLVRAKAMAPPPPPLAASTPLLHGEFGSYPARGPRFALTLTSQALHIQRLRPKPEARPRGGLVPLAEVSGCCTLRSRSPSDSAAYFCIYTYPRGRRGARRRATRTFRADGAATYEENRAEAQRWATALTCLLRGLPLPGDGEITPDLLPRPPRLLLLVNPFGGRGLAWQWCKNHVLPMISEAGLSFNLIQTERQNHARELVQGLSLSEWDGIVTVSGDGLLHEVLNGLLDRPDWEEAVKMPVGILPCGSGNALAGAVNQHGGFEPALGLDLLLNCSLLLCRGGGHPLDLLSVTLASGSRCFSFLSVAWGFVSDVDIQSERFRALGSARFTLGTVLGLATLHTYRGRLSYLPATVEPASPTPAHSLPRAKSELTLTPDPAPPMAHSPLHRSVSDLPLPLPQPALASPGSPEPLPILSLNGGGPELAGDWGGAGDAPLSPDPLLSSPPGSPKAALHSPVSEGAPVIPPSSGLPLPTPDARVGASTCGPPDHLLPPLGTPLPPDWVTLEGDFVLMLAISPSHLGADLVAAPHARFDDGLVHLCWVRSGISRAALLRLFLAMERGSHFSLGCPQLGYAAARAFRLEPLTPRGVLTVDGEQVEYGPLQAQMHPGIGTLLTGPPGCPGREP
As to conditions: at 0.1 µM.

The target in assay [13] is T3, Sphingosine kinase 2 (Homo sapiens). As to conditions: at 1 µM.
For assay [14], the target named is Casein kinase II subunit alpha (Homo sapiens) (UniProt P68400). To be noted: at 0.1 µM.
Assay [15] shares this target. As to conditions: at 1 µM.
Assay [16] concerns the target T4, Inhibitor of nuclear factor kappa-B kinase subunit alpha (Homo sapiens) (UniProt O15111).
T4 sequence (whole entry): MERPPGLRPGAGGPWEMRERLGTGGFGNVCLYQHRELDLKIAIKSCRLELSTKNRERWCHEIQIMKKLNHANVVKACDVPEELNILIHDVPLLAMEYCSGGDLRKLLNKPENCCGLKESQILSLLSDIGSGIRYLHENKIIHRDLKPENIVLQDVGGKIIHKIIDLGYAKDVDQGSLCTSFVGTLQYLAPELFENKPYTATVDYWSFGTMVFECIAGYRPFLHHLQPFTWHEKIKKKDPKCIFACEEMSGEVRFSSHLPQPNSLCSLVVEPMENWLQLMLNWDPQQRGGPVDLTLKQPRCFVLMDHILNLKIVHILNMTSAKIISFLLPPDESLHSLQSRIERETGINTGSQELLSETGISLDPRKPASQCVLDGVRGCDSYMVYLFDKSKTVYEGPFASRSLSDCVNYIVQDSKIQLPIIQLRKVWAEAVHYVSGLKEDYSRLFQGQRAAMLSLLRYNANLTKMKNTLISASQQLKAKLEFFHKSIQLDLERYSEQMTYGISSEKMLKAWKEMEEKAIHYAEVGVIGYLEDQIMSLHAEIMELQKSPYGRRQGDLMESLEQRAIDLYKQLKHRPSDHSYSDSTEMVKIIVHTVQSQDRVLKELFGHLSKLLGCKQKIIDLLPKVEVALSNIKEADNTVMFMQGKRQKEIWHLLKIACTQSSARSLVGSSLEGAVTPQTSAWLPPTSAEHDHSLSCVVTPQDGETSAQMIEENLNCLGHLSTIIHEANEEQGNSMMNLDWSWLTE
As to conditions: at 0.1 µM.

Assay [17] deals with T4, Inhibitor of nuclear factor kappa-B kinase subunit alpha (Homo sapiens). As to conditions: at 1 µM.
Assay [18] has as its target T5, Inhibitor of nuclear factor kappa-B kinase subunit beta (Homo sapiens) (UniProt O14920).
T5 sequence (whole entry): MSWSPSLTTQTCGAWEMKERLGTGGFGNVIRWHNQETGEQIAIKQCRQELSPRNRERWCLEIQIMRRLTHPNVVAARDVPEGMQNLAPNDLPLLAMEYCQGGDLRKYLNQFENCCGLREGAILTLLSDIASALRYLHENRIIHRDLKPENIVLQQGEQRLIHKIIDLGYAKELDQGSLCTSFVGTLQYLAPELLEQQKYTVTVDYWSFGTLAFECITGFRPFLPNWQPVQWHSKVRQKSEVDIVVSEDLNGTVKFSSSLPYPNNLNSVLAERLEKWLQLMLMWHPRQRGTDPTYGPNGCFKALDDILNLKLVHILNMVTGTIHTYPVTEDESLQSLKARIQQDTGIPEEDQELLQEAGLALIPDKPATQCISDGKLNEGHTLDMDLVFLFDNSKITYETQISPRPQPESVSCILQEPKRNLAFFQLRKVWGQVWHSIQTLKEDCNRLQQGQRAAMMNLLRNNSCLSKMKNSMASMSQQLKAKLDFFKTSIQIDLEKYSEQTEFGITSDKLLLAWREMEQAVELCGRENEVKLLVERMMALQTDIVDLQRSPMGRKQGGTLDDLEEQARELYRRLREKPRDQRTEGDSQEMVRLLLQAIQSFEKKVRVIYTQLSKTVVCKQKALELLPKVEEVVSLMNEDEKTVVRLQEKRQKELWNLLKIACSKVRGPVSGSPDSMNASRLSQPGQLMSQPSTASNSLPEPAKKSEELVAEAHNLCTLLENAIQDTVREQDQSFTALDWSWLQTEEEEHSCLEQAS
As to conditions: at 0.1 µM.

In assay [19] the target is T5, Inhibitor of nuclear factor kappa-B kinase subunit beta (Homo sapiens). To be noted: at 1 µM.
Assay [20] deals with T6, Inhibitor of nuclear factor kappa-B kinase subunit epsilon (Homo sapiens) (UniProt Q14164).
T6 sequence (whole entry): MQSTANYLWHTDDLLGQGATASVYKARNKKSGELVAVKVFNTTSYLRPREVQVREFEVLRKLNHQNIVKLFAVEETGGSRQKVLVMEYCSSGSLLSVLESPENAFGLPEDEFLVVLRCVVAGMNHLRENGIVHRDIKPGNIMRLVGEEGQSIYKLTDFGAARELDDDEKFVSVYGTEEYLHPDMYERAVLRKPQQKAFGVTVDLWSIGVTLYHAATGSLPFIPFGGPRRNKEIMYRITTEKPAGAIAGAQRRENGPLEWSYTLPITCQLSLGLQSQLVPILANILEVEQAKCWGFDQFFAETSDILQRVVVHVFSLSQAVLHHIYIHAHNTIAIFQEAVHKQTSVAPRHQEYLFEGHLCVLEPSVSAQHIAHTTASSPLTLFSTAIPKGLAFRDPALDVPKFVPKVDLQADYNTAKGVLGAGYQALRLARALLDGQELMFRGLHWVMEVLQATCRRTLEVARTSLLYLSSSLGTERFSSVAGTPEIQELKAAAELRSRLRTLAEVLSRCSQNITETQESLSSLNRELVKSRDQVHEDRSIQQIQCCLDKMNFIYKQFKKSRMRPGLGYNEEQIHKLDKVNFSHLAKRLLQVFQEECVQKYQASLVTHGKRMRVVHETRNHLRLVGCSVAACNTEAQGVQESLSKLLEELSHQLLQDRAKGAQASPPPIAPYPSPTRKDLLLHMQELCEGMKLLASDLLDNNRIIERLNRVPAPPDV
As to conditions: at 0.1 µM.

Chain of Casein kinase II subunit alpha (Homo sapiens) (P68400 whole entry, looked up): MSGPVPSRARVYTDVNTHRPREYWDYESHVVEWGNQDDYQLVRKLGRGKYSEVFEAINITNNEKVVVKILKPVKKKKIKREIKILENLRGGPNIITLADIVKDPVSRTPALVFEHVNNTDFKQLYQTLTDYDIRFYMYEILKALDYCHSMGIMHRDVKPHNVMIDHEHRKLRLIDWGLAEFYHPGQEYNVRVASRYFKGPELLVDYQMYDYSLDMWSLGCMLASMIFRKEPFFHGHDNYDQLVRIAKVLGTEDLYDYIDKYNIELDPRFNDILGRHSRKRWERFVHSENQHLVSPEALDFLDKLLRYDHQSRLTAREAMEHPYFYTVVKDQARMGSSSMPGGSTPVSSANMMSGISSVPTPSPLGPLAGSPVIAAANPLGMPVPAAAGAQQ
Chain of SRSF protein kinase 1 (Homo sapiens) (Q96SB4 whole entry): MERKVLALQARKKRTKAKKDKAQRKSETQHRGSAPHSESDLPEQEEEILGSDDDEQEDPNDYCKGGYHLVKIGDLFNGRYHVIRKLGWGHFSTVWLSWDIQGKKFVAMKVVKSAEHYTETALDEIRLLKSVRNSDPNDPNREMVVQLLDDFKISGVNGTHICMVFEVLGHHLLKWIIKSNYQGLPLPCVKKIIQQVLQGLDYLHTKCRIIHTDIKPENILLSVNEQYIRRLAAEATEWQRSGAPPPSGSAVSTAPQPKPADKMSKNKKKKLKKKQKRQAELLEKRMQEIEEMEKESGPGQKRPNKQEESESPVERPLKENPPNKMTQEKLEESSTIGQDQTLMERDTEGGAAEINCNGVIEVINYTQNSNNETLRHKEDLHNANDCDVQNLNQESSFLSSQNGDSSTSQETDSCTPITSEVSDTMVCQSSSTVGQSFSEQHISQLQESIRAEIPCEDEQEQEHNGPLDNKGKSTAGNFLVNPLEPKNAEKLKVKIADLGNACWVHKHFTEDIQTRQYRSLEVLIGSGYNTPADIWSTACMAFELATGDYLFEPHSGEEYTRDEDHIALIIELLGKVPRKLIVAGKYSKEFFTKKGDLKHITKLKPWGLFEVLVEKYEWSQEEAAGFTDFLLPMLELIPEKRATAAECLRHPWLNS
Chain of Sphingosine kinase 1 (Homo sapiens) (Q9NYA1 whole entry): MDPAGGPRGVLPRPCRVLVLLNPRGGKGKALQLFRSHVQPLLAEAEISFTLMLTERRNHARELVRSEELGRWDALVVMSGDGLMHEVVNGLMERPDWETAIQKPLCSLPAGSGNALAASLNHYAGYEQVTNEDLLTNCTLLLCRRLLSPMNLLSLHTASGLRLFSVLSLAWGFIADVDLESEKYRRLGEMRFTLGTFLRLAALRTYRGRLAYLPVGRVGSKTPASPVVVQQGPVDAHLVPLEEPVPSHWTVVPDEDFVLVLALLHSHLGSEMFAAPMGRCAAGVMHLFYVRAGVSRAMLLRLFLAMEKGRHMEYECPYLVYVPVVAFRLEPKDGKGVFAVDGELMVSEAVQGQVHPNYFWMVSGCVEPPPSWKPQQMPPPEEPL
Chain of Phosphatidylinositol 4-kinase beta (Homo sapiens) (Q9UBF8 2-816 limits assumed): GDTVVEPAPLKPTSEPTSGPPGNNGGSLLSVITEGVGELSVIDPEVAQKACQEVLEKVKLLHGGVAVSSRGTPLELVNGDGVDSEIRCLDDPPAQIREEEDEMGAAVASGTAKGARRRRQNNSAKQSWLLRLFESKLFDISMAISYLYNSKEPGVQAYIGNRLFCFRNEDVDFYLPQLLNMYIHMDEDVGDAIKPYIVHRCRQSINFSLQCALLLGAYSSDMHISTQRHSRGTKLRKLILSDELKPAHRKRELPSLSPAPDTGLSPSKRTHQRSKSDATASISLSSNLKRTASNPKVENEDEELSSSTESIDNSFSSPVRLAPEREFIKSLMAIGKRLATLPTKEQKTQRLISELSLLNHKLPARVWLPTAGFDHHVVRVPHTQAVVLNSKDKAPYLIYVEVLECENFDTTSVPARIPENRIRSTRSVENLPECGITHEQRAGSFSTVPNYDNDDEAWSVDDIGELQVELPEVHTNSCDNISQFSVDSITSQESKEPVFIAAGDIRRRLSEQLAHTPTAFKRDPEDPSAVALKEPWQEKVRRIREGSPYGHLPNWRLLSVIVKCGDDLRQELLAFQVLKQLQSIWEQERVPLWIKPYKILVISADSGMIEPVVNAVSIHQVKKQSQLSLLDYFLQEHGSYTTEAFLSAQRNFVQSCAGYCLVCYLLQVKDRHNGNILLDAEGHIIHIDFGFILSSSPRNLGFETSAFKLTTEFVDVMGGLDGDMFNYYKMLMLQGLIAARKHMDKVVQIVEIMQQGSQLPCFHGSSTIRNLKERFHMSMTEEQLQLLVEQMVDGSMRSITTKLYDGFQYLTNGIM
Chain of Phosphatidylinositol 4,5-bisphosphate 3-kinase catalytic subunit alpha isoform (Homo sapiens) (P42336 whole entry, canonical isoform): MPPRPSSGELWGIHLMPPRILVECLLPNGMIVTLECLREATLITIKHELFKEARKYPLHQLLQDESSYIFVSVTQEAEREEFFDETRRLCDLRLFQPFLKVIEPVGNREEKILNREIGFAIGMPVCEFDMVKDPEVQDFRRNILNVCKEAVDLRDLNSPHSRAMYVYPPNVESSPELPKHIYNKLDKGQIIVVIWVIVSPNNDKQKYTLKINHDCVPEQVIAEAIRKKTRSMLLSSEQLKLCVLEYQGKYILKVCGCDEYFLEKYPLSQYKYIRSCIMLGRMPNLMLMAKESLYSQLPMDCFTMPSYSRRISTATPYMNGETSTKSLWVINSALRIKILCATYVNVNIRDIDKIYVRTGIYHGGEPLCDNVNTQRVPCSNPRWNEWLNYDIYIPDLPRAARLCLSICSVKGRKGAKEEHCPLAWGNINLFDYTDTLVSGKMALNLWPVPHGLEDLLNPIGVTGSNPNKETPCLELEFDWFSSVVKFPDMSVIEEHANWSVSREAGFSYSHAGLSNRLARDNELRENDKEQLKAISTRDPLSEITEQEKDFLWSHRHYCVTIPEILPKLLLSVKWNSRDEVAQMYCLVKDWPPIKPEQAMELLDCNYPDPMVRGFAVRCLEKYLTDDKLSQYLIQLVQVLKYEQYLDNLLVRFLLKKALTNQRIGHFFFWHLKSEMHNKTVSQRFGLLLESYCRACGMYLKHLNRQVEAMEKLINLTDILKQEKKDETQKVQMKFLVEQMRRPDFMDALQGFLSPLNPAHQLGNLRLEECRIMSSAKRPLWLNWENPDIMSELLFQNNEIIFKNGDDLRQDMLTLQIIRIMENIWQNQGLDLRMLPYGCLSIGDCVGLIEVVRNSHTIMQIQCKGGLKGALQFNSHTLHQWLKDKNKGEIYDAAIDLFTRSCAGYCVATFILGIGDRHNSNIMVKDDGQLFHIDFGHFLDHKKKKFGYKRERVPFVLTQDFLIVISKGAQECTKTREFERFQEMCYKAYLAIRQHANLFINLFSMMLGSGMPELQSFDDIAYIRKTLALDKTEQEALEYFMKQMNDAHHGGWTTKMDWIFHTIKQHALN

Consider `Cc1cc(Cl)cc2c1NC(=O)C2=NNc1ccc(S(N)(=O)=O)cc1`, for which the inhibition in assay [1] was 2.01%; in assay [2], -1.22%; in [3] it was 1.09%; in [4] it was 0.48%; in [5], 1.85%; in assay [6], 0.72%. For the same compound, the inhibition is 4.67% in assay [7]; -5.44% in assay [8]; 3.24% in assay [9]; 0.93% in assay [10]; -2.79% in assay [11]; -0.11% in [12]. For the same compound, the inhibition was -2.78% in assay [13]; 3.02% in [14]; 8.79% in [15]; 1.51% in assay [16]; 10.1% in [17]; 8.97% in assay [18]. For the same compound, the inhibition amounted to 7.33% in assay [19] and 6.15% in assay [20].
For `CCn1c(-c2nonc2N)nc2ccc(F)cc21`, the inhibition in [1] is 3.36%; in assay [2], -1.22%; in [3] it was 2.61%; in assay [4], 4.99%; in assay [5], 4.15%; in assay [6], 3.09%. The inhibition is 2.96% in assay [7]; -0.18% in [8]; 6.29% in assay [9]; 0.88% in [10]; 0.48% in assay [11]; 3.46% in assay [12]. The inhibition in assay [13] is -5.33%; in [14], 4.71%; in [15] it was 8.79%; in assay [16], 4%; in [17], 6.96%; in [18], 7.24%. The values for the inhibition in assay [19] and in assay [20] were 8.68% and 8.59%, respectively.
On to `NC(=O)c1sc(-n2cnc3ccccc32)cc1OCc1ccccc1Br`, for which the inhibition in [1] was 5.59%; in assay [2], -3.49%; in assay [3], -2.38%; in assay [4], 4.02%; in assay [5] it was 4.31%; in assay [6] it was 2.31%. Further, the inhibition was 4.24% in [7]; 0.67% in assay [8]; -1.28% in assay [9]; 1.25% in assay [10]; -0.07% in assay [11]; 1.77% in assay [12]. Besides, the inhibition was 0% in assay [13]; 5.03% in assay [14]; 5.76% in assay [15]; 4.61% in assay [16]; 7.53% in assay [17]; 4.02% in assay [18]. For the same compound, the inhibition in [19] came out at 5.66%; in assay [20] it was 8.4%.

One may read the inhibition as the relative decrease from the control value, in per cent.
